# Experiments:
# [1] = test system: Human papillomavirus type 1a protein E7 (residues 44-93); assay: HPV1a E7 fragment binders on microarrays, primary screen, biochemical, small-molecule microarray, residues 44-93, 635 nm fluorescence (AID 1108); settings: small-molecule microarray binding, fluorescence 635 nm; higher = more signal;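 also: E7 fragment applied at 1 µg/mL in TBST for 1 h at 4 C; score combines spot fluorescence with its signal to noise ratio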
# [2] = modulators of HCV replicon luciferase signal, primary screen, HCV replication inhibitor project, Huh7 cells, luciferase reporter (AID 1109); settings: 48 h, higher = more signal;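 also: huh7 hepatoma cells harbouring a luciferase neomycin HCV replicon reporter; luciferase luminescence as measure of HCV replicon replication; test concentration not given here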
# [3] = biological target: Left-right determination factor 2 (Homo sapiens) (UniProt O00292); assay: LEFTY2 binders on small-molecule microarrays, primary screen, biochemical, small-molecule microarray, 635 nm fluorescence scan (AID 1110); settings: LEFTY2 binding, higher = more signal
# Left-right determination factor 2 (Homo sapiens), sequence (O00292 whole entry, looked up): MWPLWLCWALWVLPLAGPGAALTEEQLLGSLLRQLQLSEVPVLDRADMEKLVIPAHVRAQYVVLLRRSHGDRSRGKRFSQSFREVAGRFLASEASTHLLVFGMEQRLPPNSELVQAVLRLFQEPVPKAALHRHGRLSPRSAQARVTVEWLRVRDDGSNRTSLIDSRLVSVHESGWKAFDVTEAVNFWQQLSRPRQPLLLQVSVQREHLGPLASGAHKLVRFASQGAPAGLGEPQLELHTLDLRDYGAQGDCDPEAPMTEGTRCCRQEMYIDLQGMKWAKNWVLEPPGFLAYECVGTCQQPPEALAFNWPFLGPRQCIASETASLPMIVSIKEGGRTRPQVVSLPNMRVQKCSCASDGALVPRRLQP
# [4] = biological target: Calmodulin-1 (Homo sapiens) (UniProt P0DP23); assay: CALM1 binders on microarrays, EGTA buffer, profiling panel, biochemical, small-molecule microarray, Cy5-labelled CALM1 (AID 1111); settings: Cy5-CALM1 binding fluorescence, higher = more signal;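 also: labelled calmodulin applied in Tris saline Tween buffer holding calcium plus EGTA and DTT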
# [5] = biological target: Calmodulin-1 (Homo sapiens) (UniProt P0DP23); assay: calcium-bound CALM1 binders on microarrays, profiling panel, artefact control for SMM control-protein annotation, biochemical, small-molecule microarray, Cy5-labelled CALM1, plus calcium (AID 1112); settings: Cy5-CALM1 binding fluorescence, higher = more signal;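 also: score merges spot fluorescence with signal to noise from triplicate slides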
# [6] = small-molecule microarray binders of probe aWnt5a, primary screen, biochemical, biotinylated probe, 635/667 nm fluorescence (AID 1113); settings: higher = more signal;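 also: score merges 667 nm fluorescence intensity with signal-to-noise per printed feature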
# [7] = small-molecule microarray binders of probe aShh, primary screen, biochemical, biotinylated probe, 635/667 nm fluorescence (AID 1114); settings: higher = more signal;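 also: probe is biotin-labelled aShh protein from a stem cell growth factor screen; measures binding of labelled protein to compounds printed on the slide; score merges feature fluorescence at 667 nm with signal-to-noise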
# [8] = small-molecule microarray binders of probe aNog, primary screen, biochemical, biotinylated probe, 635/667 nm fluorescence (AID 1115); settings: higher = more signal;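 also: probe is biotinylated aNog protein used at 0.15 µg/mL for 1 h at 4 C; z-score combines 667 nm fluorescence of each spot with its signal to noise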
# [9] = biological target: Torsin-1A-interacting protein 1 (Homo sapiens) (UniProt Q5JTV8); assay: LAP1 binders from COS7 cell lysate, primary screen, small-molecule microarray, 635/667 nm fluorescence (AID 1116); settings: COS7-hLAP1 lysate binding, 635 nm fluorescence, higher = more signal
# Torsin-1A-interacting protein 1 (Homo sapiens), sequence (Q5JTV8 whole entry, looked up): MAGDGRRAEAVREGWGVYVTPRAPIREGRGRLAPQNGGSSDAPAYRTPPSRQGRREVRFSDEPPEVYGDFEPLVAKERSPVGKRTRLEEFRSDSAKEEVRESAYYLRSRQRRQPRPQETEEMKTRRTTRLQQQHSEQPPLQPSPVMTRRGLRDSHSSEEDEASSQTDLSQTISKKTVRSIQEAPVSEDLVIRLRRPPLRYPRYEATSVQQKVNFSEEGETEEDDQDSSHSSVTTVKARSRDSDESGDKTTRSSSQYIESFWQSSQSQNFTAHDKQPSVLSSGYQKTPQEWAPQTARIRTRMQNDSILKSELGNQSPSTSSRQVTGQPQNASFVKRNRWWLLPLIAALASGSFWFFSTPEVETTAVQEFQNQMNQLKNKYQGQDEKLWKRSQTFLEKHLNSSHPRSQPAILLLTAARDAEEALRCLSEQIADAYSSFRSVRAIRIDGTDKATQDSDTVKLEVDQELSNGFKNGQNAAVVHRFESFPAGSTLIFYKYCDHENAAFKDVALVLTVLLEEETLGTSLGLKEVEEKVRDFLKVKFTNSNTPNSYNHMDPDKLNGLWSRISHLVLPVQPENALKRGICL
# [10] = biological target: Alpha-bungarotoxin (Bungarus multicinctus) (UniProt P60615); assay: alpha-bungarotoxin binders on microarray, profiling panel, artefact control for SMM control protein annotation, biochemical, small-molecule microarray, Alexa647 label, 635/667 nm fluorescence (AID 1117); settings: alpha-BTX-A647 binding fluorescence, higher = more signal
# Alpha-bungarotoxin (Bungarus multicinctus), sequence (P60615 whole entry, looked up): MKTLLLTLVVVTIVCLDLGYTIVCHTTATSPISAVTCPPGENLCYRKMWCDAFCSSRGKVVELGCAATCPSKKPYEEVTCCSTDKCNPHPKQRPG
SMILES,composite z-score [1],z-score [2],composite z-score [3],composite z-score [4],composite z-score [5],composite z-score [6],composite z-score [7],composite z-score [8],composite z-score [9],composite z-score [10]
C=CC[C@]1(C(=O)N2CCCCC2)N=C(c2ccc(OCCCO)cc2)O[C@H]1c1ccccc1,0.254,-1.98,0.32,0.0382,-0.0541,0.15,-0.155,2.28,1.55,0.741
COC(=O)C=C(CC(O)c1cccc(Cl)c1)OC (stereo not given),-0.734,-0.923,-0.17,1.27,1.01,0.23,0.506,1.93,1.99,1.51
COc1ccc(C(O)C2C=CC3C(=O)N(C)C(=O)C3N2N2CCCCC2)c2ccccc12 (stereo not given),1.43,-0.534,-0.129,1.26,0.639,0.131,0.476,-0.0646,0.826,1.34
C=CCNC(=O)[C@@H]1[C@H]2C(=O)O[C@H](c3ccccc3)[C@H](c3ccccc3)N2[C@H](c2ccc(OCCO)cc2)[C@@]12C(=O)Nc1ccc(C#Cc3ccc(OC)cc3)cc12,0.14,-1.87,0.849,1.63,0.0791,0.0597,0.366,0.201,0.781,2.88
C=CCOC(=O)[C@H]1[C@@H]2C(=O)O[C@@H](c3ccccc3)[C@@H](c3ccccc3)N2[C@@H](c2ccc(OCCOC(=O)[C@H]3C[C@H]4C(=O)N5CCC[C@H]5C(=O)N4[C@H]3c3ccc(O)cc3)cc2)[C@]12C(=O)Nc1ccccc12,1.45,-1.93,1.42,0.959,-0.0987,0.0354,0.147,-0.21,1.5,0.588
O=C1OCC=C[C@H]2OC34C=CCN(c5ccc6ccccc6c5)C(=O)[C@H]3N(CCCCCCO)C(=O)[C@@H]4[C@@H]12 (stereo not given in full),-0.925,0.699,-1.06,-0.327,0.132,-0.152,0.0121,0.509,1.09,-1.01
CN(C)CCCNC(=O)[C@@]1(c2ccc([N+](=O)[O-])cc2)CC(=O)N(C2CCCCC2)[C@@H]1c1ccc(CO)cc1,1.04,-1.77,-0.419,0.465,0.0617,-0.25,-0.408,-0.483,0.218,0.8

# Reference: PubChem BioAssay
